12-hLO inh: qHTS Assay for Inhibitors of 12-hLO (12-human lipoxygenase); Polyunsaturated fatty acid lipoxygenase ALOX12 (Homo sapiens), P18054; Potency, µM (highest dose often 57.1 µM), for inactives: at the highest dose activity change, negative = inhibition, actives largely listed as inhibitors; hit rate 0.12% among 150,000; purified 12-hLO, xylenol orange hydroperoxide absorbance; active = well fitted inhibition curve with a large enough effect; inconclusive = small, poorly fitted or top-dose-only effect; also: potency is read from the fitted curve at half-maximal effect; nearly all actives have a fitted effect of over 55% in size
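Hydroperoxide output read as Fe(III)-xylenol orange absorbance, 573-to-405 nm ratio, after 30 min reaction with 40 uM arachidonic acid. Enzyme: 150 nM purified human 12hLO, 15 min compound preincubation; 25 mM Hepes pH 7.0, room temperature.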
Lamin A splicing: qHTS Assay for Modulators of Lamin A Splicing; HeLa LMNA splicing GFP/RFP minigene ratio, 48 h; Potency, µM (titrated, usually from 46.1 µM), without a hit: at the top dose ratio change, negative = inhibition, usual class: inhibitors; hit rate 0.01% among 200,000; active = well fitted inhibition curve with a large enough effect in the signal ratio, with a control signal flat, not every such curve was filed as active; inconclusive = small, poorly fitted or top-dose-only effect, or effect the other way, or a change in a side signal; the % refers to the signal ratio; also: potency is read from the fitted curve at half-maximal effect
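S3 HeLa cells stably expressing lamin A-EGFP splicing minigene plus DsRed2, 600 cells/well, 48 h compound exposure at 37C. Laser-scanning cytometry; analysed as GFP (500-530 nm)/RFP (575-640 nm) total intensity ratio; 0.5% DMSO vehicle.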
PNC inhibitor: High Content Assay for Compounds that inhibit the Assembly of the Perinucleolar Compartment | activity change (PNC), negative = inhibition, % at 10 µM | hit rate 3.1% among 140,000 | PC3M PTB-GFP, PNC prevalence imaging, 16 h; hits give low values;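 active = readout at or below -70, meaning at least 70% loss of cells showing the perinucleolar compartment, a nuclear body marking cancer cells; inconclusive = readout between -30 and a set limit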;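 also: plate controls were DMSO wells for no effect and camptothecin positive control wells for full effect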
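Compounds are pinned in duplicate onto adhered PC3M cells stably expressing GFP-tagged PTB and incubated 16 h at 37 C. Cells are then fixed, nuclei stained with Hoechst, and PNC-positive cells counted.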
ALDH1A1 block: qHTS Assay for Inhibitors of Aldehyde Dehydrogenase 1 (ALDH1A1); Aldehyde dehydrogenase 1A1 (Homo sapiens), P00352; Purified ALDH1A1, NADH fluorescence, propionaldehyde substrate; Potency, µM (top dose mostly 75.3 µM), for the others: at the top dose activity, negative = inhibition, most hits filed as inhibitors; hit rate 7.3% among 220,000; AID 1030, 2008;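 also: potency is read from the fitted curve at half-maximal effect; plate controls were no enzyme wells and a reference inhibitor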
Target sequence (P00352 whole entry, looked up): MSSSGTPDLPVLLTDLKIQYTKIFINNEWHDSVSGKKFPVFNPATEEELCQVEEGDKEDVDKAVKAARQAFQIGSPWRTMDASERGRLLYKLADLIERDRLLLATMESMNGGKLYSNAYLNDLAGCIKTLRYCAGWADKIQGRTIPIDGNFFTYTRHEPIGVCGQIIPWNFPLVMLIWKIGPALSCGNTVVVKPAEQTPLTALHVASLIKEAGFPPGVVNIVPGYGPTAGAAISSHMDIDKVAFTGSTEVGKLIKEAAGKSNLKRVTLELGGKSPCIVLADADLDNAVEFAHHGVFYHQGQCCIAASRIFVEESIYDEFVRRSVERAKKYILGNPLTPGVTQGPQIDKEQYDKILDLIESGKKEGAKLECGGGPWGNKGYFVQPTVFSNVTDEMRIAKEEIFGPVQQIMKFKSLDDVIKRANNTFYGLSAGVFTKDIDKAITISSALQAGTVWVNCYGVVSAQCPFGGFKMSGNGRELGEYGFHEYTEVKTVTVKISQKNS
HPGD block: qHTS Assay for Inhibitors of HPGD (15-Hydroxyprostaglandin Dehydrogenase); purified HPGD, NADH fluorescence kinetic, PGE2 substrate; AID 894, 2007; hit rate 4.3% among 150,000; 15-hydroxyprostaglandin dehydrogenase [NAD(+)] (Homo sapiens), P15428; Potency, µM, without a hit: at the top dose activity change, negative = inhibition, most hits filed as inhibitors; also: potency is read from the fitted curve at half-maximal effect
Target sequence (P15428 whole entry, looked up): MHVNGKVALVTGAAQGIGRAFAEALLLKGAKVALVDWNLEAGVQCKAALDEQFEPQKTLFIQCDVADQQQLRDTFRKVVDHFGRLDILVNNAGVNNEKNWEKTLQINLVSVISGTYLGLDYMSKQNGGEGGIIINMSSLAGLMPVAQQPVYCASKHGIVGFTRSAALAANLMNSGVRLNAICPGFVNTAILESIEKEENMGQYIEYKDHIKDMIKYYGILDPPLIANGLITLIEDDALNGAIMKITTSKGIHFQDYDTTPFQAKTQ
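20 nM HPGD preincubated 15 min at room temperature with compound in 50 mM Tris-HCl pH 8, 0.01% Tween 20. Started with 1 mM NAD+ and 30 uM prostaglandin E2; NADH fluorescence (360/450 nm) read 5 times over 30-s intervals, last minus first.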
An asterisk follows results filed as active; ? = inconclusive; · = not tested or not shown; ! = not active in a repeat; [ ] = another dose, or the depositor's remark. Most compounds without a hit are left out; they make up all but 10% or so of the library. Unless noted, calls follow the shape of the dose curve; as a rule, active = well fitted inhibition curve with a large enough effect (not every such curve was filed as active); inconclusive = small, poorly fitted or top-dose-only effect, or another doubt; inactive = no such curve, though single readings can be large or run the other way. Unless noted, % is scaled to controls: 0 for no effect and ±100 for the full control effect.

SMILES | 12-hLO inh | Lamin A splicing | PNC inhibitor | ALDH1A1 block | HPGD block
CCOC(=O)N/N=C/c1ccc(OCCSc2ccc(Cl)cc2)c(OC)c1 | -1.5% | ? | -4.0 | 9.1% | -24.4%
CC(=O)NCCc1c[nH]c2ccc(O)cc12 | -1.9% | -27.4% | · | -4.9% | 11.2µM*!
Cc1nc(-c2ccc(C)c(S(=O)(=O)N3CCC(C(=O)NCc4ccc(Cl)cc4)CC3)c2)no1 | · | -7.0%[46 µM] | · | · | ·
COc1ccc(OC)c(NC(=O)N2CCC(CN3CCCCC3)CC2)c1 | · | -19.8%[46 µM] | · | · | ·
NC(=O)SCC(=O)Nc1ccccc1C(=O)O | · | · | · | -0.9% | ·
O=C(NCCCN1CCOCC1)c1sc2cc([N+](=O)[O-])ccc2c1Cl | · | -8.4%[46 µM] | · | 7.94µM* | ·
COc1ccc(N2C(=O)CC(Nc3ccc(N4CCOCC4)cc3)C2=O)c(OC)c1 (stereo not drawn) | -28.7% | 7.6% | -87.9* | ? | -0.9%
COC(=O)CCCC(=O)O | 2.4%[11.4 µM] | · | · | 3.4%[13.5 µM] | -5.8%
CCOC(=O)N/N=C/c1ccc(OCCSc2ccc(Cl)cc2)c(OCC)c1 | -1.4% | ? | 0.1 | 5.9% | 15.8µM*
Cc1cc(C)n2nc(SCC(=O)Nc3ccccc3)nc2n1 | · | -18.1%[46 µM] | · | 1.2% | ·
COc1ccc(CNC(=O)COC(=O)CC2CCCC2)cc1 | -3.8% | 7.3% | -22.4 | 7.94µM* | -12.3%
C=CCOC(=O)C(=O)/C=C/c1coc2ccccc2c1=O | · | · | · | 31.6µM* | ·
CCOC(=O)N1CCC(N2CCN(S(=O)(=O)c3ccc(Cl)cc3)CC2)CC1 | -21.4% | -22.4% | 9.4 | 14.1µM* | -12.9%
CCn1c(CNC(C)=O)nnc1SCC(=O)c1ccc(Br)cc1 | -17.0% | -3.2% | 7.5 | 15µM* | ?
CCSC1=C(C#N)C(c2ccc3c(c2)OCO3)C2=C(CCCC2=O)N1 (stereo not drawn) | 2.6% | 16.9% | 1.0 | ? | 14.1µM*
S=c1[nH]nc(C2CCCCC2)n1/N=C/C(Cl)=C\c1ccccc1 | -14.7% | ? | -27.2 | 5.2% | -27.5%
NC(=O)NCc1cccs1 | · | · | · | 9.9% | ·
O=Cc1ccc(N2CCCCCC2)cc1 | -9.2% | -11.0% | -5.0 | 0.0562µM* | -29.7%
COC(=O)c1sccc1NC(=O)CSc1ccccc1NS(=O)(=O)c1ccccc1Cl | -1.9% | -11.6% | -7.3 | 7.08µM* | -15.3%
Cc1ccccc1N1C(=O)CC(Nc2ccc3c(c2)OCO3)C1=O (stereo not drawn) | · | · | · | -6.6% | ·
O=C(Nc1ccccc1)N1CCC2(CCNCC2)CC1 | 0.2% | · | · | -4.6% | -4.9%
O=C(/C=C/c1ccc(S(=O)(=O)N2CCOCC2)cc1)NCc1ccc(Cl)cc1 | 2.2% | ? | 32.3 | 12.1% | -7.4%
CCCCCC#CC[C@@H](O)/C=C/C=C/C=C\[C@@H](O)CCCC(=O)O | 2.1% | · | · | 11.1% | -5.3%
CCc1ccc(NS(=O)(=O)c2ccc3[nH]cc(C(=O)N4CCc5ccccc54)c(=O)c3c2)cc1 | -3.6% | -18.7% | ? | 14.1µM* | -24.1%
O=C1c2ccccc2C(=O)c2c(O)c(O)cc(O)c21 | ? | · | · | ? | 25.1µM*
SMILES | 12-hLO inh | Lamin A splicing | PNC inhibitor | ALDH1A1 block | HPGD block
Cc1ccc(S(=O)(=O)Nc2ccc(NC(=O)/C=C/C(=O)O)cc2)cc1 | · | 6.0%[46 µM] | · | 35.5µM* | ·
Cc1cc(C)cc([N+](=O)[O-])c1 | 1.2% | · | · | 2.8% | -3.7%
Cc1cc2nc(CCN(Cc3cccnc3)C(=S)Nc3ccccc3)[nH]c2cc1C | -1.5% | -19.2% | -86.4* | ? | -1.2%
Cc1ccc(S(=O)(=O)CC(=O)N2CCCC2)cc1 | -0.7% | -2.4% | -100.0* | 2.2% | -14.2%
O=C(CSc1ncccn1)NCc1cccs1 | · | 1.2%[46 µM] | · | 4.2% | ·
COC(=O)C(Cc1c[nH]c2ccccc12)NC(=O)c1cc(-c2ccc(OC)c(OC)c2)oc1C (stereo not drawn) | -7.8% | -7.3% | 38.2 | 28.2µM* | 31.6µM*
C=CCNC(=O)COc1cc(C)cc(C)c1C | · | · | · | 0.7% | ·
CCCCN(CC)CCNC(=O)Cn1cnc2sc(C)c(S(=O)(=O)N3CCOCC3)c2c1=O | -2.9% | -5.1% | -100.0* | -7.8% | -9.6%
Cc1cc(Cn2cnc3c2C[C@@H](C(=O)O)N(C(=O)C(c2ccccc2)c2ccccc2)C3)ccc1N(C)C | -5.2% | · | · | ? | -7.5%
CCC(C)(C)n1nnnc1C(c1cc2cc(C)ccc2[nH]c1=O)N1CCCc2ccccc21 (stereo not drawn) | 1.7% | 12.8% | 10.8 | -1.7% | -5.2%
CCCCCCCC1=Cc2ccccc2C(C(C(C)=O)C(=O)OC)N1C(=O)OC (stereo not drawn) | -19.4%[11.4 µM] | -30.8%[9.22 µM] | · | -7.0%[13.5 µM] | -3.2%
O=C(CNc1ccc2c(c1)OCO2)N/N=C\c1cn(Cc2ccc(F)cc2)c2ccccc12 | -0.2% | ? | -16.0 | 2µM* | -18.5%
Cc1cc(C)nc(N/N=C/c2ccco2)n1 | -0.5% | 2.3% | -109.7* | 4.0% | -2.9%
O=C(N/N=C/c1ccsc1)c1cc(-c2cccs2)nc2ccccc12 | -9.7% | ? | ? | 114.1% | ?
O=C(O)/C=C\C(=O)Nc1ccc(N2CCN(c3ccc(Cl)cc3)CC2)cc1 | · | -0.8%[46 µM] | · | 11.2µM* | ·
O=C(O)c1ccc(N2CCCC2=O)cc1 | 6.5% | 4.9% | ? | ? | -7.6%
CCOc1ccc(CC(=O)NCC2(N3CCCCC3)CCCCC2)cc1 | · | · | · | 13.2% | ·
O=C(NC1CC(=O)N(c2ccc(F)cc2)C1)c1ccc(S(=O)(=O)N2CCCCC2)cc1 (stereo not drawn) | · | 8.6%[46 µM] | · | · | ·
CCOc1ccc(NC(=O)Cn2c(=O)oc3ccccc32)cc1 | -6.3% | -17.4% | -14.5 | -7.9% | 10µM*
CC(C)OC(=O)c1ccc(NC(=O)Cn2c(-c3nonc3N)nc3ccccc32)cc1 | 3.0% | -0.9% | 0.4 | 22.4µM* | -5.9%
Cc1cccc(C)c1-n1c(C)cc(/C=N\NC(=O)CC(=O)NC2CCCCC2)c1C | -3.1% | 3.2% | 35.5 | -12.2% | 0.1%

High-throughput results as filed in PubChem BioAssay.
